High-throughput results as filed in PubChem.
A selection: hits, their analogues and other compounds. The true share with any hit is near 10%.
HEK293 tox: kills HEK 293 cells | HEK 293 viability, ATP luminescence (CellTiter-Glo), 48-72 h | Potency, µM (top dose mostly 115 µM), for the others: at the highest dose activity change, negative = cytotoxicity, usual class: inhibitors | 6.6% of 94,000 active | AID 1345083; further: nearly all actives have a fitted effect of over 60% in size
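ATP-coupled CellTiter-Glo luminescence served as viability read-out, recorded 10 min after reagent addition at room temperature. HEK 293 cells, 250 cells/well, had been incubated with pintool-transferred compound for 48 or 72 hr at 37 degree Celsius.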
3T3 cytotox: kills NIH 3T3 cells; NIH 3T3 viability, CellTiter-Glo ATP luminescence, 48-72 h; Potency, µM (doses to about 96.7 µM), for the others: at the highest dose activity change, negative = cytotoxicity, actives largely listed as inhibitors; AID 1345082; 4.3% of 94,000 active; further: nearly all actives have a fitted effect of over 55% in size
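Mouse fibroblast NIH 3T3 cells, 400 per well, received compound via pintool and were incubated for 48 or 72 hr prior to CellTiter-Glo ATP luminescence measurement.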
hNpr1 antagonist: antagonists of human natriuretic peptide receptor Npr1 | Potency, µM (titrated, usually from 46.3 µM), for inactives: top-dose activity change, negative = inhibition, most hits filed as inhibitors | 1.6% of 76,000 active | HEK293 hNpr1 GloSensor cGMP, ANP-stimulated luminescence | P16066; calls by dose curve; further: nearly all actives have a fitted effect of over 60% in size
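HEK293 cells stably expressing human Npr1 and cGMP GloSensor pGS-40F, loaded 2 h with 2% GloSensor reagent, given compound 30 min at room temperature. Luminescence read before and 20 min after 0.1 nM hNppA.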
Luciferase inh: inhibitors of firefly (Photinus pyralis) luciferase; P08659; purified P. pyralis luciferase, luminescence, biochemical; Potency, µM (titrated, usually from 115 µM), most hits filed as inhibitors; 2.5% of 76,000 active; AID 1347043; further: nearly all actives have a fitted effect of over 65% in size
Target sequence (P08659 whole entry, looked up): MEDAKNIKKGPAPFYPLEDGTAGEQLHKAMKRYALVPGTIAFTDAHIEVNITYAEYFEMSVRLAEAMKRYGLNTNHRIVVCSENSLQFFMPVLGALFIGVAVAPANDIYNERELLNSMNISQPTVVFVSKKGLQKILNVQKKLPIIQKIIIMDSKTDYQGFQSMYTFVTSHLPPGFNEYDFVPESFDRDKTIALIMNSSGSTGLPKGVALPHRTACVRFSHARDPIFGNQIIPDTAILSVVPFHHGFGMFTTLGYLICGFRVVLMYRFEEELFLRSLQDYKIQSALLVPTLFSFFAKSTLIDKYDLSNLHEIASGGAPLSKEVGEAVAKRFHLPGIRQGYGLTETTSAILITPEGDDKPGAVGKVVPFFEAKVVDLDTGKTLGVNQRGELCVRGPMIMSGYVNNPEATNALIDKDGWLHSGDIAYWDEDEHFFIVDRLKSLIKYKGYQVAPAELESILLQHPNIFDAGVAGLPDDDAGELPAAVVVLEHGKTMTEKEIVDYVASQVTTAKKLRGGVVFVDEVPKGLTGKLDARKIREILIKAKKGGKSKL
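Purified 10nM P. pyralis luciferase with 10uM D-luciferin and 10uM ATP in 50mM Tris acetate pH 7.5, 10mM Mg acetate, 0.01% Tween-20, 0.05% BSA. qHTS titration; luminescence read by CCD imager.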
GPT2 inh: GPT2 alanine aminotransferase inhibition; Recombinant GPT2, coupled pyruvate oxidase/HRP Amplex Red fluorescence; Potency, µM (top dose mostly 57.7 µM), without a hit: top-dose activity change, negative = inhibition, most hits filed as inhibitors; 0.25% of 100,000 active; Q8TD30; further: nearly all actives have a fitted effect of over 60% in size
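GPT2 10ng/uL, a-KG 250uM, L-Ala 2mM, HEPES pH7.5 + 0.0001% Tween; 30 min RT. Then Amplex mix (PO/HRP/ThPP), 30 min RT dark, fluorescence. AOA 50uM used as positive control.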
* marks the source's active call; other numbers are inactive results; i = inactive; ? = inconclusive; / = no result given; [ ] = another dose, or the depositor's remark. Unless noted, the call rests on the fitted dose curve; in most records, active means well fitted curve in the direction sought with a large enough effect; inconclusive means small, poorly fitted or top-dose-only effect, or another doubt; inactive means no such curve, though single readings can be large; an effect the other way counts as inactive or inconclusive. On the % scale 0 is the no-effect control and ±100 the full control effect; potency means the concentration at half of the fitted maximal effect.

SMILES	HEK293 tox	3T3 cytotox	hNpr1 antagonist	Luciferase inh	GPT2 inh
Cc1ccc(NC(=O)N2CCCC(Cn3c(C4CC4)nc4cccnc43)C2)cc1 (stereo not given)	-12%	?	5%	i	5%
CCCC(=O)NC[C@@H]1CC[C@H]2C[C@@H]1C2(C)C	?	?	8%[70.6 µM]	i	i
O=C(c1cccc(Cl)c1)N1CCN(C(=O)c2nc3cccnc3n(C3CC3)c2=O)CC1	2%	-26%	/	/	i
O=C(c1cccs1)N1CCC(n2cc(-c3nc(-c4ccccc4)no3)nn2)CC1	35µM*	?	?	i	-7%
CN(Cc1cc(C[C@@H]2C[C@H](NCc3cccnc3)C2(C)C)no1)c1ccccc1	63µM*	?	?	i	-4%[88.5 µM]
COc1ccc(N2C(=O)C3(CCCCC3)C2C(=O)NCCc2c(C)noc2C)cc1 (stereo not given)	1%	-3%	4%	i	-16%
O=C(NCc1ccccc1F)c1ccc2oc(-c3cccnc3Cl)nc2c1	?	?	/	/	i
COc1ccccc1Nc1ccnc(N2CCC(NC(=O)c3ccc(C)cc3)CC2)n1	?	40µM*	/	/	i
CC(C)c1noc(-c2cn(C3CCN(C(=O)c4cccc5[nH]ccc45)CC3)nn2)n1	45µM*	-23%	0%	i	1%
COc1ccc(C(=O)NC2CCN(c3nccc(Nc4ccc(C)cc4)n3)CC2)cc1	35µM*	?	/	/	-5%
c1ccc(Nc2cnc3ccc(N4CCOCC4)nn23)cc1	112µM*	?	-17%[70.6 µM]	i	?
CCC1=C(C(=O)OC)C(c2cccc(F)c2)N2C(CC(=O)NCCc3cccs3)=CSC2=N1 (stereo not given)	?	?	?	i	-25%
COc1ccc(OC)c(NC(=O)Cn2c(-c3ccc(Cl)cc3)nc(C)c(CCO)c2=O)c1	-2%	-11%	-2%	i	i
Cc1cccc(-c2nc3ccc(C(=O)NCc4ccccc4F)cc3o2)n1	100µM*	?	/	/	0%[88.5 µM]
C#CCNC(=O)c1nc(-c2cc(Cl)cc(Cl)c2)c2ccccn12	63µM*	-6%[138 µM]	-1%[70.6 µM]	i	i
COc1ccc(NC(=O)c2ccc3c(c2)N(C)C2CCCCN2C3=O)cc1Cl (stereo not given)	?	?	-1%	i	-6%
CCN1c2cc(C(=O)Nc3ccc(Cl)cc3)ccc2C(=O)N2CCCCCC21 (stereo not given)	45µM*	?	-7%	i	i
COc1ccc(CN[C@H]2C[C@@H](Cc3cc(CN(C)c4ccccc4)on3)C2(C)C)cc1	28µM*	?	-30%[70.6 µM]	i	0%[88.5 µM]
Cc1nn(-c2ccccc2)c2c1C(C(C)C)N(C1CN(C(=O)Nc3ccc(Cl)cc3)C1)C2=O (stereo not given)	-11%	-26%	/	/	/
OCc1ccc(-c2ccc3nnc(-c4ccccn4)n3n2)cc1	i	89µM*	0%[70.6 µM]	i	-6%[88.5 µM]
COc1cc2c(cc1OC)C(C[C@H]1CN(S(=O)(=O)c3cccs3)CC[C@H]1CC(=O)O)=NCC2	?	-6%	1%	i	-4%
O=C1CC(c2ccccc2)N(Cc2ccncc2)CCCN(Cc2ccccn2)CCN1 (stereo not given)	?	-25%	2%	i	i
COCCCNC(=O)C1(C)CN(Cc2ccccc2)Cc2ccc(NCC(C)C)nc21 (stereo not given)	89µM*	?	5%[70.6 µM]	i	2%[88.5 µM]
Cc1cc(CN2CCc3nc(C(C)C)nc(-c4ccc(Cl)cc4)c3CC2)no1	?	?	/	/	i
Cc1cccc(S(=O)(=O)N2CCCC(Cn3c(C4CC4)nc4cccnc43)C2)c1 (stereo not given)	35µM*	?	-15%	i	i
SMILES	HEK293 tox	3T3 cytotox	hNpr1 antagonist	Luciferase inh	GPT2 inh
CCn1ncc(NC(=O)Cn2ncc3cc(-c4ccc(F)cc4F)ccc32)n1	-64%	?	13µM*	?	5%[11.5 µM]
O=C(NCC1CC1)C1CCCN1C(=O)c1cccc(-c2ccccn2)c1 (stereo not given)	1%	-7%	/	/	i
CC(C)(Oc1nn(Cc2cccc(Cl)c2)c2ccccc12)C(=O)NCc1ccncc1	?	32µM*	?	i	-16%[88.5 µM]
COc1ccc(C(=O)N2CCC3(CC2)OC(=O)N(Cc2ccc(O)cc2)C3(C)c2ccccc2)cn1 (stereo not given)	?	?	-12%	i	-3%
COC(=O)[C@@H]1Cc2c([nH]c3ccccc23)[C@H]2C[C@@H](NCCNC(C)=O)C[C@@H](c3ccc(C)cc3)N21	28µM*	28µM*	-12%	i	-4%
COCC(=O)NC[C@@H]1C=C(C)[C@H](Cc2nc3ccccc3n2C)C[C@H]1C(C)C	56µM*	50µM*	?	i	-7%[88.5 µM]
O=C(NCc1ccccc1Cl)c1ccc2nnc(C3CCCC3)n2c1	?	35µM*	/	/	i
COC(=O)[C@@H]1Cc2c([nH]c3ccccc23)[C@@H]2C[C@@H](NC(C)C)C[C@@H](c3ccc(F)cc3)N12	28µM*	28µM*	1%	i	-8%
COc1ccccc1Nc1ccnc(N2CCC[C@H]2C(=O)NC2CCCC2)n1	?	-22%	/	/	i
CC(Cc1ccncc1)Nc1nccc(-c2cnn(-c3ccccc3F)c2)n1 (stereo not given)	35µM*	?	-15%	?	-7%
CC(=O)N1Cc2ccccc2CC2(CCCN(CC3CCCCC3)C2)C1 (stereo not given)	?	-7%	/	/	i
CC1Oc2ccc(NC(=O)C3CCCC3)cc2CN(Cc2ccc(F)cc2)C1=O (stereo not given)	?	25µM*	-22%	i	i
C[C@H]1COC2=C1C(=O)C(=O)c1c2ccc2c1CCCC2(C)C	/	/	/	/	17µM*
O=C(NCC(F)F)C1CCCN(c2nccc(Nc3ccccc3F)n2)C1 (stereo not given)	?	?	/	/	-3%
Cc1ccc(Nc2ccnc(N3CCCC(C(=O)NCc4ccccc4F)C3)n2)cc1 (stereo not given)	10µM*	14µM*	/	/	-14%
CCN1c2cc(C(=O)Nc3ccc(-n4ccnc4)cc3)ccc2C(=O)N2CCCCCC21 (stereo not given)	?	11µM*	-3%	i	i
CN(C)C(=O)N1CCC(C(=O)N2CCCC2c2nc3ccncc3[nH]2)CC1 (stereo not given)	-3%	-6%	/	/	i
CC(C)NC(=O)c1cnc2c(c1)N(C(=O)Cc1ccc(C(C)C)cc1)CCC2	?	?	-18%[70.6 µM]	i	-6%[88.5 µM]
COc1cccc(-c2cc(C3CCN(S(=O)(=O)c4ccc(C#N)cc4)CC3)[nH]n2)c1	28µM*	28µM*	?	i	0%
